About 79,000 compounds went through this panel and 15% of them were active in at least one assay; those are over-represented in the sample as a whole. The source made the active and inactive calls. Cut-off read from the data, not from the text of the source: active = growth inhibition above about 70%; inactive = the rest. Residues, ends and D or L forms follow the SMILES beside them. *: point of attachment. Fmoc = O=C(OCC1c2ccccc2-c2ccccc21)*; Boc = CC(C)(C)OC(=O)*
Test: NCI Yeast Anticancer Drug Screen. Data for the rad50 strain (AID 155);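 note: 0% = growth of vehicle-only cultures of the same strain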
Conditions: S. cerevisiae rad50 strain growth inhibition; at 11.0 µM; active compounds read high
In short: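 Inhibition values express reduced yeast growth in compound-treated cultures relative to vehicle-treated controls.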

| SMILES | growth inhibition |
| --- | --- |
| CC(C)C(=O)CC(Sc1ccc(N)cc1)c1ccccc1 (stereo unspecified) | -19% (inactive) |
| CC(C)OP(=O)(OC(C)C)/C(Cl)=N/Nc1ccc([N+](=O)[O-])cc1 | 61% (inactive) |
| O=[N+]([O-])c1cc(Cl)ccc1S(=O)(=O)c1ccc(Cl)cc1[N+](=O)[O-] | 41% (inactive) |
| CCCCCCNCCCNc1c2cc(OC)ccc2nc2cccc([N+](=O)[O-])c12 | 66% (inactive) |
| N#CCC(=O)N/N=C(\c1ccccc1)C(c1ccccc1)C1(O)C(=O)Nc2c(Cl)ccc(Cl)c21 (stereo unspecified) | 8% (inactive) |
| CN(C)CCNCCCNc1c2ccccc2nc2cccc([N+](=O)[O-])c12 | 61% (inactive) |
| CCC[CH2][Ge]([CH2]CCC)([CH2]CCC)[O]C(=O)C(O)c1ccccc1 (stereo unspecified) | 36% (inactive) |
| COc1ccc(-c2cc(-c3cc(C)cc(Cl)c3O)nc3[nH]c(=S)[nH]c(=S)c23)cc1 | 6% (inactive) |
| O=[N+]([O-])c1ccc(/C=C\c2ccc3c(c2)OCO3)c([N+](=O)[O-])c1 | 29% (inactive) |
| O=C1c2ccccc2N2OC3(N4CCCC4)CCCCC3C12c1ccccc1 (stereo unspecified) | 7% (inactive) |
| CC(C)OC(=O)NNc1cc(Cl)ccc1Cl | 41% (inactive) |
| Cc1oc2ccccc2c(=O)c1Cn1nnc2ccccc21 | -1% (inactive) |
| CC1(C)OC(=O)C(=Cc2ccc([N+](=O)[O-])s2)C(=O)O1 | -13% (inactive) |
| CCN(CC)CCCNc1ccc([N+](=O)[O-])c2nc3ccc(OC)cc3c(NCCCN(CC)CC)c12 | -1% (inactive) |
| COc1cccc(/C=C2\S/C(=N/Nc3nc(-c4ccc([N+](=O)[O-])cc4)cs3)NC2=O)c1O | 43% (inactive) |
| OC(Cc1cccc2ccccc12)CN1CCC(c2ccccc2)CC1 (stereo unspecified) | 66% (inactive) |
| C1=CCN([B-](c2ccccc2)[C+]2CCCCC2)C=C1 | 16% (inactive) |
| O=[N+]([O-])c1cc[n+]([O-])c(Cl)c1 | 28% (inactive) |

| SMILES | growth inhibition |
| --- | --- |
| CCCNC(=O)OCc1c(COC(=O)NCCC)c(-c2ccc(Cl)c(Cl)c2)n2c1CCC2 | -27% (inactive) |
| CC1(C)CC(=O)C(C(=O)Nc2cccs2)=C(O)C1 | 18% (inactive) |
| O=C(NO)c1coc2ccccc2c1=O | 1% (inactive) |
| COc1ccc(C(C)c2cc3c(cc2OCC(C)=O)OCO3)cc1 (stereo unspecified) | 26% (inactive) |
| CCS(=O)(=O)Nc1ccc(Nc2c3ccccc3nc3ccccc23)c(OC)c1 | 86% (active) |
| O=S(=O)(c1ccccc1)N1CN2CN(C1)CN(S(=O)(=O)c1ccccc1)C2 | -10% (inactive) |
| CC1=NN(C(=O)c2ccccc2O)C(=O)/C1=C/c1ccco1 | 64% (inactive) |
| O=C1C=C(Br)C(=O)c2ccccc21 | 98% (active) |
| C[N+](C)([O-])CCCNc1c2ccccc2nc2cccc([N+](=O)[O-])c12 | 91% (active) |
| Cc1cccc2c(NCCCN(C)C)c3c([N+](=O)[O-])ccc(C)c3nc12 | 92% (active) |
| OC1(c2ccccc2)C2CC=CC2C1(c1ccccc1)c1ccccc1 (stereo unspecified) | 12% (inactive) |
| C[n+]1c(-c2ccc(/C=N/NC(=O)c3ccc(C(=O)N/N=C/c4ccc(-c5cn6ccccc6[n+]5C)cc4)cc3)cc2)cn2ccccc21 | 16% (inactive) |
| CCN(CC)CCC(=O)Nc1ccc2sc3ccccc3c(=O)c2n1 | 85% (active) |
| O=[N+]([O-])c1ccc2nc(=S)[nH]n2c1 | 13% (inactive) |
| O=C(c1ccccc1)[C@H]1Nc2ccc(Cl)cc2[C@H]2OCCC[C@@H]12 | -6% (inactive) |
| COc1cc([N+](=O)[O-])c2ncccc2c1Br | 25% (inactive) |
| O=S(=O)(c1cccc(C(F)(F)F)c1)N1c2ccccc2-n2cccc2C1c1cccnc1 (stereo unspecified) | 85% (active) |
| CC(C)(C)OC(=O)NCCCCC(NC(=O)C(Cc1c[nH]c2ccccc12)NC(=O)OCC1c2ccccc2-c2ccccc21)C(=O)O (stereo unspecified) (Fmoc-Trp-Lys(Boc)-OH; configuration not given here) | -3% (inactive) |

Source: PubChem BioAssay (NCI)
